The campaign covered roughly 2,200 compounds. About 1,200 (55%) were called active. No cut-off is given here; in the data, nearly all actives have IC50 up to about 92 µM. So high a share suggests a set chosen from earlier hits. This is one part of the list.
assay: counter assay for TAg ATPase ADP read-out – biochemical, ADP-Hunter, fluorescence, counter-screen (AID 2501); details: series mostly up to 100 µM; inhibition: at the top concentration;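 note: purified T antigen ATPase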;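 for inhibition: 0% = enzyme with vehicle and 100% = reference inhibitor wells; higher means more inhibition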

Compound	inhibition	IC50
O=C(O)c1c[nH]c2ccc(S(=O)(=O)N(CCCl)CCCl)cc12	-5.36% (inactive)	–
CCCN1CCc2cccc3c2[C@H]1Cc1ccc(O)c(O)c1-3	-48.6% (inactive)	–
O=c1[nH]c(=S)n(C2CC2)c(O)c1/C=N/Nc1ccccc1	–	3.94 µM (active)
CC(Cc1ccccc1Sc1ccc(O)cc1)N(C)C (stereo not given)	–	1.99 µM (active)
Cc1ccc2c(c1)=NC(=O)/C(=C/c1c(O)[nH]c(=O)[nH]c1=O)C=2	0.6% (inactive)	–
CN1C(=O)/C(=C/c2cccn2-c2ccc3ccccc3c2)C(=O)NC1=S	-18.3% (inactive)	–
O=c1c(O)c(-c2ccc(O)c(O)c2)oc2cc(O)cc(O)c12	–	98.5 µM (active)
O=C1NC(=S)N(c2ccc(F)cc2)C(=O)/C1=C\c1ccoc1	21.9% (inactive)	–
COc1ccc(/C=C2/C(=O)NC(=S)N(C3CC3)C2=O)cc1CN1C(=O)c2ccccc2C1=O	2.18% (inactive)	–
CN1C2CCC1CC(=NO)C2	23.1% (inactive)	–
O=C(c1ccc2nc(-c3ccco3)c(-c3ccco3)nc2c1)N1CCC2(CC1)OCCO2	-35.8% (inactive)	–
CC[C@H](C)/C=C(C)/C=C/C1=CC2=C(Cl)C(=O)[C@@](C)(OC(C)=O)C(=O)C2=CO1	-25.2% (inactive)	–
CCN(CC)c1ccc(N=Cc2c(O)n(-c3ccccc3C)c(=O)[nH]c2=O)cc1	–	7.13 µM (active)
O=C(CN1CCCC1=O)N1CCOCC1	13.2% (inactive)	–
O=C1NC(=O)N(c2ccccc2)C(=O)/C1=C/C=C/c1ccco1	12.3% [at 50 µM] (inactive)	–
C=C(C=O)CC1CC(O)[C@]2(C)OC3CC4OC5C[C@]6(C)O[C@]7(C)CCC8OC9C[C@]%10(C)OC%11C(C)=CC(=O)OC%11CC%10OC9C[C@@H](C)C8OC7CC6O[C@]5(C)CC5OC5C4OC3CC2O1 (stereo not given in full)	8.3% (inactive)	–
O=C(O)c1cc[c]([Hg][Cl])cc1	1.39% (inactive)	–
COc1ccc(/C=C2/C(=O)N(Cc3ccco3)C(=O)N(C(C)C)C2=O)cc1	23% (inactive)	–

Compound	inhibition	IC50
O=C1N[C@H](Cc2ccccc2)C(=O)N2[C@@H]3[C@H](C[C@@H]12)c1ccccc1N3OOSc1ccccc1	-26.1% (inactive)	–
CCCCN1C(=O)/C(=C/c2ccc(N(C)C)cc2)C(=O)N(Cc2ccco2)C1=O	13.8% (inactive)	–
COc1ccc(N2C(=O)/C(=C/c3ccco3)C(=O)NC2=S)cc1	20.8% [at 50 µM] (inactive)	–
Cc1ccccc1N1C(=O)NC(=O)/C(=C\c2cnn(-c3ccccc3)c2)C1=O	26.2% (inactive)	–
N/C(=N\N=C/c1ccc(-c2ccc(O)c(C(=O)O)c2)o1)N[N+](=O)[O-]	10.8% (inactive)	–
COc1cc(C=C2C(=O)NC(=O)NC2=O)ccc1O	–	19.6 µM (active)
CN(C)[C@@H]1C(=O)C(C(N)=O)=C(O)[C@@]2(O)C(=O)C3=C(O)c4c(O)cccc4[C@@](C)(O)[C@H]3C[C@@H]12	6.46% (inactive)	–
COc1cc2c(ccc3cc(OC)c(OC)c(O)c32)cc1O	–	39.6 µM (active)
COc1cccc(-n2c(/C=C/c3ccc(O)c(O)c3)nc3ccccc3c2=O)c1	–	7 µM (active)
CP(=O)(Nc1ccccc1)C(Cl)(Cl)Cl (stereo not given)	-27.6% (inactive)	–
O=C1NC(=O)N(c2cccc(Cl)c2)C(=O)/C1=C\c1ccc(Sc2nc3ccccc3[nH]2)o1	19.3% [at 50 µM] (inactive)	–
CCOc1cc(-c2ccc(N)c(OCC)c2)ccc1N	–	1.03 µM (active)
COC(=O)C1=Nc2ccccc2/C1=C\c1c(O)n(-c2ccc(OC)cc2)c(=O)[nH]c1=O	4.61% (inactive)	–
NCCc1c[nH]c2ccc(O)cc12	–	10.5 µM (active)
CNC(=O)Oc1ccc(-c2cn3cc(Cl)ccc3n2)cc1	15% (inactive)	–
O=c1cc(-c2ccc(O)c(O)c2)oc2c(C3O[C@H](CO)[C@@H](O)[C@H](O)[C@H]3O)c(O)cc(O)c12 (stereo not given in full)	–	4.81 µM (active)
Cc1ccc2c(c1)C1CN(C)CCC1N2C(=O)Nc1cccc(C(F)(F)F)c1 (stereo not given)	17.6% (inactive)	–

Reference: PubChem BioAssay AID2501 (Southern Research Specialized Biocontainment Screening …, 2010)
